# According to PubChem BioAssay AID1490 (National Center for Advancing Translational Sciences (NCATS), 2009):
# Several values for one entry are separate records, joined by “and”; a condition that tells them apart may be missing. Identical values can stand only once. About 11,000 (3.5%) of roughly 310,000 compounds were called active. Roughly 4% stayed inconclusive and do not appear here. Calls follow the shape of the dose curve; as a rule, active = well fitted inhibition curve with a large enough effect; inconclusive = small, poorly fitted or top-dose-only effect, or another doubt; inactive = no such curve, though single readings can be large or run the other way. Many of the other results were omitted from the sample, so actives are more common in it than they were.
# Target: 4'-phosphopantetheinyl transferase ffp (Bacillus subtilis) (UniProt Q9F4F7)
# Experiment: qHTS Assay for Inhibitors of Bacillus subtilis Sfp phosphopantetheinyl transferase (PPTase);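 also: the enzyme is Sfp with the accession as filed and its product quenches rhodamine fluorescence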;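 as to largest response in the series, negative = inhibition: 0% = enzyme reaction without inhibitor and -100% = no enzyme wells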
# Conditions: Biochemical Sfp PPTase activity
# In short: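 Buffer: 50 mM Hepes-Na pH 7.6, 10 mM MgCl2, 0.01% Nonidet P-40, 0.01% BSA. Enzyme 15 nM, pre-exposed to compound 15 min; substrates then added and fluorescence change tracked over 30 min.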
# Potency is read from the fitted curve at half-maximal effect.
Structure (SMILES),"largest response in the series, negative = inhibition",Potency
O=C(Oc1ccccc1C(=S)N1CCCCC1)c1cc([N+](=O)[O-])cc([N+](=O)[O-])c1,–,31.6 µM (active)
COc1ccc(-c2cc(C(=O)NC(Cc3c[nH]c4ccccc34)C(=O)O)c(C)o2)cc1OC (centres undefined),–,35.5 µM (active)
CCc1ccc(OCC(=O)OC(C)C(=O)NC2CC2)cc1 (centres undefined),6.01% (inactive),–
Cc1cc(C)cc(Oc2c(C(F)(F)F)oc3cc(OCC(=O)O)ccc3c2=O)c1,5.59% (inactive),–
S=c1[nH]nc(-c2ccncc2)n1/N=C/c1ccccc1Cl,-1.85% (inactive),–
CCOc1ccccc1NC(=O)Cn1ncc2ccc([N+](=O)[O-])cc21,-5.95% (inactive),–
CC(C)c1cnc(NC(=O)Cc2ccccc2)s1,26.8% (inactive),–
O=S(=O)(/N=C(/Nc1ccccn1)c1ccccc1)c1ccc(Cl)cc1,27.1% (inactive),–
CCc1ccc(NC(=O)CS(=O)CC(=O)N2CCN(c3ccccc3F)CC2)cc1 (centres undefined),2.49% (inactive),–
CC(C)NC(=O)C(=O)N/N=C/c1ccco1,13% (inactive),–
CC(=O)Nc1ccc(NC(=O)COc2ccc(-c3ccccc3)cc2)cc1,13.3% (inactive),–
O=C(NCCc1ccccc1)C(=O)NCC1OCCN1S(=O)(=O)c1cccs1 (centres undefined),15% (inactive),–
Nn1c(SCC(=O)Nc2nccs2)nncc1=O,–,22.4 µM (active)
CC1(c2ccccc2Cl)NC(=O)N(CC(=O)NC(=O)NCc2ccco2)C1=O (centres undefined),–,79.4 µM (active)
CC1C(=O)C(C)C(c2ccc(O)cc2)NC1c1ccc(O)cc1 (centres undefined),4.83% (inactive),–
N#C/C(=C/c1ccc(-c2ccccc2[N+](=O)[O-])o1)C(=O)NCCN1CCCCC1,-17.3% (inactive),–
CCc1nnc(NC(=O)/C=C/c2ccc(C)o2)s1,1.89% (inactive),–
Cc1ccc(C2Nc3cccc4cccc(c34)N2)cc1,-26.1% (inactive),–
COc1cccc(OCC(=O)Nc2ccccc2C(N)=O)c1,10.7% (inactive),–
Oc1c(C(c2cccs2)N2CCN(c3ccc(F)cc3)CC2)sc2ncnn12 (centres undefined),13.9% (inactive),–

Structure (SMILES),"largest response in the series, negative = inhibition",Potency
CN(CC(=O)Nc1c(Cl)cccc1Cl)C(=O)c1ccncc1,13.1% (inactive),–
Cc1cccc(NC(=S)NC(=O)c2ccc(Br)o2)c1,-10.9% (inactive),–
Cc1ccc(C(=O)NNC(=O)c2cc3cc4ccccc4nc3s2)cc1,-2.23% (inactive),–
O=C(Nc1ccc(S(=O)(=O)NCC2CCCO2)cc1)c1ccc(F)cc1 (centres undefined),10.5% (inactive),–
Cc1cccc(-c2nc3ccc(C(=O)NCCN4CCN(C)CC4)cc3nc2-c2cccc(C)c2)c1,–,50.1 µM (active)
CCOC(=O)CC1=CC(=O)Nc2ccccc2N1,-6.73% (inactive),–
O=C(Nc1c2c(nn1-c1ccccc1)CS(=O)(=O)C2)C1CCCC1,11.4% (inactive),–
Cc1ccc(-c2ccnc3[nH]n(-c4ccccc4)c(=O)c23)cc1,9.66% (inactive),–
CC(NCc1cccs1)C(=O)Nc1cc(Cl)cc(Cl)c1 (centres undefined),-16.2% (inactive),–
Cc1nc2cnc(N3CCNCC3)nc2n(CCc2ccccc2)c1=O,-8.2% (inactive),–
O=C(CSc1ccc2nnc(-c3ccccc3)n2n1)N1CCCc2ccccc21,–,8.91 µM (active)
O=[N+]([O-])c1ccc(N2CCN(c3ccc(O)cc3)CC2)c(Cl)c1,–,50.1 µM (active)
O=C(Nc1ccc(Cl)cn1)Nc1cccs1,–,39.8 µM (active)
Cc1ccc2nc(Nc3ncc4c(n3)CC(C)(C)CC4=O)nc(C)c2c1,4.59% (inactive),–
CS(=O)(=O)c1ccc2nc(NC(=O)CN3CCCCCC3)sc2c1,-29.2% (inactive),–
CN(CCC(=O)Nc1cc(S(=O)(=O)N(C)C)ccc1Cl)CC(=O)Nc1ccc(F)cc1,13.5% (inactive),–
Cc1ccc(CSCCNC(=O)CN(c2ccc(F)cc2)S(C)(=O)=O)cc1,7.19% (inactive),–
NS(=O)(=O)c1ccc(NC(=S)NNC(=O)c2cccs2)cc1,–,15.8 µM (active)
O=C(N/N=C/c1ccccn1)c1cccc(NC(=O)c2ccc(Cl)cc2)c1,10.1% (inactive),–
COc1cccc(-n2c(N)cc(=O)nc2SCC(=O)Nc2cc(C)on2)c1,21.7% (inactive),–

Structure (SMILES),"largest response in the series, negative = inhibition",Potency
CN(c1ccc(O)cc1)c1nc(-c2cccnc2)cs1,0.24% (inactive),–
CCc1nc(NCCO)c(C#N)c2c1CCCC2,-0.704% (inactive),–
COc1ccc(CN2CCN(C(=O)CCC(=O)Nc3nnc(C(C)C)s3)CC2)cc1F,17.5% (inactive),–
Cc1cc(OCc2ccc(C(=O)Nc3ccc(C(=O)O)cc3)o2)ccc1Cl,0.726% (inactive),–
COc1ccc2cc1Oc1ccc(cc1)C[C@H]1c3cc(c(OC)cc3CCN1C)Oc1c(O)c(OC)cc3c1[C@H](C2)N(C)CC3,1.93% (inactive),–
CCOC(=O)c1ccccc1NC(=O)CC1Nc2ccccc2NC1=O (centres undefined),5.03% (inactive),–
Cc1cc(C)c(S(=O)(=O)N(C)CC(=O)NCC2CCCO2)c(C)c1 (centres undefined),16.6% (inactive),–
CCOC(=O)C(C)n1cnc2c(nnn2-c2ccc(F)cc2)c1=O (centres undefined),8.12% (inactive),–
NS(=O)(=O)c1ccc(NC(=S)N2CCCC2)cc1,13.2% (inactive),–
COc1cc(Cl)c(C)cc1NC(=O)CN1CCCCCC1,1.55% (inactive),–
N#C/C(=C\c1ccc(O)c(O)c1)C(N)=O,–,79.4 µM (active) and 56.2 µM (active)
COc1ccc(NC(=O)CN2C(=O)COc3ccc(S(=O)(=O)N4CCOCC4)cc32)c(OC)c1,15.2% (inactive),–
Cc1ccc(CSCC2Nc3ccc(C(=O)N4CCN(c5ccc(F)cc5)CC4)cc3NC2=O)cc1 (centres undefined),–,50.1 µM (active)
Cc1cccc(-c2cc(=O)c3cc(C)ccc3o2)c1,–,3.55 µM (active)
CC(C)C(C)NC(=O)COc1nc2ccccc2nc1N(C)C1CCCCC1 (centres undefined),-0.152% (inactive),–
CCOc1ccc(S(=O)(=O)N2CCC(C(=O)NCc3ccccn3)CC2)cc1Cl,5.52% (inactive),–
CN(C)c1ccc(NC(=O)CN2C3CCCC2CC(NC(=O)c2ccccc2)C3)cc1 (centres undefined),-10% (inactive),–
Cn1cccc1-c1nc2ccccc2n1C,1.06% (inactive),–
COc1cccc(OCc2cc(C(=O)N3CCN(C(=O)c4ccco4)CC3)no2)c1,10.6% (inactive),–
